Experimental data published in the supplement of paper PMC3334620.
Whole data set: some 33,000 sequences, median “E-score (-0.5 to 0.5)” near -0.015, cut for the highest 2% near 0.3. The sample holds the highest values, similar sequences and a random draw of the others, so the mix is not that of the screen.

target: T1, Abf1 (UniProt P14164); experiment: PBM E-score (8-mer binding enrichment) (E-score (-0.5 to 0.5)); higher = stronger / more preferred TF binding; conditions: protein concentration: 200 nM; construct: GST-full length
T1 sequence: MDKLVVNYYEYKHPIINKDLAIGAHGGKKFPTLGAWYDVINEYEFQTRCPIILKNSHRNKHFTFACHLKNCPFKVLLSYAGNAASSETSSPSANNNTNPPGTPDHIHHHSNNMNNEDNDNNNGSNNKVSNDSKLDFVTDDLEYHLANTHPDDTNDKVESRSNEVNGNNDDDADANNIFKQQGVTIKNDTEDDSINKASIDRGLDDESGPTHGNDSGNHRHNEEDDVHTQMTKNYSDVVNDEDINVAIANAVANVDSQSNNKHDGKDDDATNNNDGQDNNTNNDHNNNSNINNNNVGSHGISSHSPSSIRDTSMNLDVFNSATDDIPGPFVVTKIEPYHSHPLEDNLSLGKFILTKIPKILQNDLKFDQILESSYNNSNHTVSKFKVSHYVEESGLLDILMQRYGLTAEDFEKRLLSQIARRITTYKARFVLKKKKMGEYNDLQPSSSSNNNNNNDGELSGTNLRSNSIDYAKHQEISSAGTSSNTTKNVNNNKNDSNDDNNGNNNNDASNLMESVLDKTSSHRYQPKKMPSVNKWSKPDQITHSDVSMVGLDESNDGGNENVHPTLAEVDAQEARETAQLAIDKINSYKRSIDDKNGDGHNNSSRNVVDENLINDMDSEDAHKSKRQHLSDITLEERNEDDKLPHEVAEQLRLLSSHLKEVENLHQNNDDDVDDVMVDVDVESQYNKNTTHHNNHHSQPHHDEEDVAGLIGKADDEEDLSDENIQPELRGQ
Procedure: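 Universal 'all 10-mer' protein binding microarrays (Agilent AMADID 015681) probed with GST-tagged S. cerevisiae TFs (full-length or DBD) made by in vitro transcription/translation (PURExpress), about 100-200 nM. Bound TF was detected with fluorescent anti-GST. Each ungapped 8-mer (which stands for itself and its reverse complement) is scored by the PBM enrichment score (E-score), a modified Wilcoxon-Mann-Whitney statistic from -0.5 to +0.5, computed with the Universal PBM Analysis Suite. Scale: above 0.35 generally sequence-specific binding.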

Sequence | PBM E-score
ATACAAAA | 0.0848
AGTATAAA | 0.252
CGTATATC | 0.255
CTTAGGGC | -0.183
TACGCGCA | 0.0188
GAACGATA | 0.301
CCGTATAA | 0.418
GCGTGATA | 0.353
AGTGATAA | 0.445
AGCAGTAC | -0.0878
CCGTACAA | 0.432
AGACGGCG | 0.306
ATCTACGC | 0.0634
GCTGTCAC | 0.197
CCCGTGCA | 0.0856
AGTCGTGA | 0.249
ATATCGCC | 0.269
ATTGACAC | -0.12
GTACGGCA | 0.222
ACAGTCGC | -0.0877
CGCCGTCC | 0.308
TGATCCCA | -0.0944
CCCACGAA | 0.316
CGGACATA | 0.0662
CATGACGA | 0.374

Sequence | PBM E-score
ATGACTAA | 0.146
ACAGGGGC | -0.194
AGAAACGC | -0.132
ATCAGGAC | 0.103
ACTGGTCG | -0.0382
AGTGATAT | 0.442
CCGTCATC | 0.128
AGTGACTA | 0.324
CATATAAC | 0.155
ACTCGTAG | 0.16
CCACGAAG | 0.0703
ACGACTAT | 0.298
AAAGTGCG | -0.105
GACGACAA | 0.347
CTACGGTA | 0.138
ATGTACGG | 0.241
CCCTACCA | 0.0127
AATATCAG | 0.119
ACATCACA | 0.183
GAGATAAC | 0.138
ACGGGTGG | 0.0777
AAGATCAC | 0.325
AAGATATG | 0.283
ACACGTGA | 0.237
CAGAGGAA | -0.148

Sequence | PBM E-score
ATCCACGG | 0.316
ATTCGTCG | 0.31
CCTCACTA | 0.159
ACTAGAAA | -0.0186
ACGTCACC | 0.22
AATGGTCC | -0.0212
CGTGCAAG | 0.169
ATGTCATC | 0.394
AACATCAG | 0.0871
ATGTGATC | 0.18
GATATAAC | 0.307
TCTCTCCA | -0.031
TCACTACA | 0.344
TCAGCAGA | -0.0392
CTCGAATC | -0.0489
ACGACAAG | 0.215
GAGTGACC | 0.207
ACCTTGGG | -0.0211
AAGGAACA | -0.0655
GATCGACC | -0.0655
ACGTACGA | 0.335
ATACTGTA | 0.0204
CAGCCGTA | 0.192
TGATATCA | 0.34
CATATCAA | 0.222

Sequence | PBM E-score
ATATAAAA | 0.185
AACATTTA | 0.0911
ATCGTGCG | 0.366
AAAGGATT | -0.105
AGATGCAT | -0.058
GGTCCTGA | -0.0764
AATTGTCC | -0.0973
GGGGGCAA | -0.0502
AGCATCAT | 0.0136
AGGTAGAC | -0.249
ACAACTCG | 0.0757
ATAGTGAT | 0.436
GTGACAGA | 0.359
CGTACCAG | 0.0671
ATCCCTGA | -0.0627
ATCACGTC | 0.336
ATCACTAG | 0.357
ATGAGAAG | 0.117
TGAATTCA | 0.171
AGGTGAGA | 0.0141
ATCACGCC | 0.253
TCCCACGA | 0.326
TCATATGA | 0.101
CTTGTGGA | -0.249
GGTCGCCA | -0.074

Sequence | PBM E-score
ATCATTTA | 0.305
ATTTCCGG | 0.0492
AATCGTGA | 0.175
AAAATCAC | 0.352
ACTGATAT | 0.108
CAAGAACG | 0.123
GCATGTCA | 0.225
CAGATGAC | 0.058
AAGACAAA | 0.127
TCAAACAA | -0.127
AAATATTA | 0.217
GAATACGA | 0.253
ATCAGGGC | -0.198
AGAGGGTC | -0.274
TGGTATAA | 0.0711
GCTCACCA | -0.17
CGAATTCC | -0.0103
TATCATGA | 0.306
AGAATGAA | 0.144
TGAGAGCA | -0.0853
AGAAGGCG | -0.119
GCAGAACA | -0.122
GCCAGGCA | -0.186
ACCGTGCG | 0.315
GCTACAGA | -0.126

Sequence | PBM E-score
GGTGATAC | 0.186
CGATACAG | -0.0796
ATTATGCC | 0.0573
ATCGTAAA | 0.234
AAGGTCGC | 0.0476
AACACTGC | -0.155
CTCACTTC | -0.0359
TATCGTCA | 0.33
AAATCATC | 0.278
AGATGGGG | -0.284
ACATCTAA | -0.0374
GCGTGGAA | -0.105
AATAGTGC | 0.0751
CAGCGATA | 0.16
CTATACGA | 0.327
AGTGAGAT | 0.147
AACATCAC | 0.283
AAAGGCAG | 0.17
CGATATGA | 0.161
CTAGCTGC | -0.114
CCTATGCA | 0.018
AAAGGGAA | -0.0729
ATCGGTCC | -0.295
CTGTACAA | 0.109
ATTAGATC | -0.00144

Sequence | PBM E-score
CGCGCAGA | 0.103
ATTTCGTC | 0.229
GCCACGAA | 0.0988
AGGCGGTC | -0.166
ACGACTAG | 0.0858
CATCAGAC | -0.02
ATACGTAA | 0.24
CCTGACGA | 0.214
CAACCGCA | -0.0837
CTAGTGAC | 0.316
ACGTCACA | 0.0823
ATAAATAT | 0.316
GCCACTTA | -0.0218
ATGTGATA | 0.291
CACGACAA | 0.25
ATGTCACG | 0.437
CCGATATA | 0.0343
AGTATTTC | 0.209
CAACCTAG | -0.0549
CTATATAC | 0.364
ATGATACG | 0.305
CCTGGAAC | -0.0203
